Experimental data: PubChem BioAssay (EPA / NIEHS)
Inconclusive results are not listed. Activity calls are given as the source filed them. The calls were made as follows, unless noted: active = hit-call score of the fitted dose curve at least 0.9, where 1 is the maximum; inactive = score below 0.9.

Legend:
[1] = ACEA_ER_80hr: ACEA Biosciences xCELLigence Real-Time Cell Analysis on Estrogen Receptor Agonism for Proliferation (AID 2282667; active = hit-call score of the fitted dose curve at least 0.9, where 1 is the maximum); settings: T47D proliferation, impedance (xCELLigence), 80 h
Method in brief: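 Real-time impedance growth kinetics of human T-47D breast cells read 80 h after dosing, gain-of-signal fitted relative to DMSO. Compounds: 1:4 serial series, top final concentration 100 uM, n = 2.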

[2] = APR_HepG2_CellCycleArrest_24hr: Apredica 24-hour HepG2 Assay for Cell Cycle Arrest (AID 2282905); settings: imaging, actives raise or lower the signal;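 also: cell cycle arrest scored as ratio of 2N to 4N nuclear DNA content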
Method in brief: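 HepG2 cells were exposed to compounds at 0.39–200 uM (ten concentrations, duplicate) in 0.5% v/v DMSO for 24 hr. After formaldehyde fixation and Triton permeabilization, Hoechst 33342-stained nuclei were imaged at 20x; DNA content was quantified, with bidirectional fitting against DMSO.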

[3] = APR_HepG2_NuclearSize_24hr: Apredica 24-hour HepG2 Assay for Nuclear Size (AID 2282907); settings: high-content imaging, actives raise or lower the signal
Method in brief: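 HepG2 human liver cells were exposed for 24 hr to compounds at 0.39–200 uM (ten concentrations, duplicate) in 0.5% v/v DMSO. They were then formaldehyde-fixed, Triton-permeabilized and Hoechst 33342-stained, and nuclear diameter was imaged at 20x. Bidirectional fits were made against DMSO.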

[4] = APR_HepG2_CellLoss_24hr: Apredica 24-hour HepG2 Assay for Cell Loss (AID 2282908); settings: high-content imaging;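 also: fit in both directions so a hit may be cell loss or gain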
Method in brief: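 Compounds were tested at 0.39–200 uM in duplicate with 0.5% v/v DMSO final. Cells were then fixed in 3.7% formaldehyde, Hoechst 33342 nuclei were imaged at 20x by HCS, and cell number was fitted bidirectionally against DMSO.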

[5] = APR_HepG2_MicrotubuleCSK_24hr: Apredica 24-hour HepG2 Assay for Microtubule CSK Stabilty (AID 2282909); settings: HepG2 microtubule cytoskeleton imaging, actives raise or lower the signal
Method in brief: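 HepG2 cells exposed 24 h to compounds at 0.39–200 uM (duplicate, 0.5% v/v DMSO final), then fixed, permeabilized and immunostained for alpha-tubulin with Hoechst 33342. Cytoskeleton imaged at 20x; bidirectional fit versus DMSO baseline.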

[6] = APR_HepG2_MitoticArrest_24hr: Apredica 24-hour HepG2 Assay for Mitotic Arrest (AID 2282910); settings: high-content imaging, actives raise or lower the signal
Method in brief: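 Compounds are dosed onto HepG2 cells across ten concentrations up to 200 uM for 24 hr. Cells are then fixed in 3.7% formaldehyde, permeabilised, and labelled for phospho-histone H3 and nuclei; images are scored by cell cycle analysis and fitted bidirectionally relative to DMSO.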

[7] = APR_HepG2_MitoMembPot_24hr: Apredica 24-hour HepG2 Assay for Mitochondrial Membrane Potential (AID 2282911); settings: imaging, actives raise or lower the signal
Method in brief: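 Mitochondrial membrane potential imaged via MitoTracker Red CMXRos (250 nM, 30 min pre-fixation) in fixed HepG2 cells with Hoechst nuclear identification. Ten concentrations 0.39–200 uM, 24 h treatment, 0.5% DMSO; CCCP as positive control.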

[8] = APR_HepG2_MitoMass_24hr: Apredica 24-hour HepG2 Assay for Mitochondrial Mass (AID 2282912); settings: high-content imaging, actives raise or lower the signal
Method in brief: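 Human HepG2 liver cells were exposed for 24 hr to compounds at 0.39–200 uM (duplicates, 0.5% v/v DMSO final). They were stained live with 250 nM MitoTracker Red CMXRos for 30 min, fixed in 3.7% formaldehyde, and imaged by HCS fluorescence; signals were fitted bidirectionally against DMSO.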

[9] = APR_HepG2_p53Act_24hr: Apredica 24-hour HepG2 Assay for p53 Activation (AID 2282913); settings: high-content imaging, actives raise or lower the signal;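 also: p53 protein immunofluorescence averaged per cell in HepG2 with Hoechst nuclei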
Method in brief: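 Fluorescence imaging of formaldehyde-fixed HepG2 cells labelled for p53 and with Hoechst, 24 h after dosing (0.39–200 uM, duplicate wells, 0.5% v/v DMSO). Signal fitted in both directions relative to DMSO.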

[10] = APR_HepG2_CellCycleArrest_72hr: Apredica 72-hour HepG2 Assay for Cell Cycle Arrest (AID 2282914); settings: high-content imaging, actives raise or lower the signal
Method in brief: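 Read-out: nuclear DNA content from Hoechst 33342 high-content imaging (20x, six fields/well) after 3.7% formaldehyde fixation, fitted bidirectionally against DMSO. Treatment was 72 h in HepG2, ten concentrations 0.39–200 uM, duplicate, 0.5% DMSO.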

[11] = APR_HepG2_CellLoss_72hr: Apredica 72-hour HepG2 Assay for Cell Loss (AID 2282915); settings: high-content imaging
Method in brief: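 Cell number comes from Hoechst 33342-labelled nuclei, imaged at 20x after 3.7% formaldehyde fixation. Dosing was 0.39–200 uM, ten concentrations in duplicate, 0.5% DMSO final, for 72 h. Bidirectional fit relative to DMSO baseline.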

[12] = APR_HepG2_P-H2AX_72hr: Apredica 72-hour HepG2 Assay for H2AX Phosphorylation (AID 2282916); settings: imaging, actives raise or lower the signal;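 also: phospho-histone H2A.x immunostain intensity per cell marking DNA damage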
Method in brief: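 HepG2 human liver cells were exposed for 72 hr to compounds at 0.39–200 uM (10 concentrations, duplicate per plate) in 0.5% v/v DMSO. Fixed, permeabilized cells were immunolabeled for phospho-histone H2A.x with Hoechst 33342 and imaged by HCS fluorescence; bidirectional fit versus DMSO.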

[13] = APR_HepG2_MitoMembPot_72hr: Apredica 72-hour HepG2 Assay for Mitochondrial Membrane Potential (AID 2282917); settings: imaging, actives raise or lower the signal
Method in brief: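 Membrane potential read by MitoTracker Red CMXRos (250 nM, 30 min, pre-fixation) fluorescence imaging of HepG2 after 72 hr exposure. Ten concentrations, 0.39–200 uM, duplicate wells, 0.5% DMSO; fitted in both directions against DMSO baseline.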

[14] = APR_HepG2_MitoticArrest_72hr: Apredica 72-hour HepG2 Assay for Mitotic Arrest (AID 2282918); settings: high-content imaging, actives raise or lower the signal
Method in brief: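 High-content imaging of fixed human HepG2 cells after 72 h compound exposure (0.39–200 uM, duplicates, 0.5% DMSO); mitotic arrest scored from phospho-histone H3 and nuclear Hoechst staining relative to DMSO.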

[15] = APR_HepG2_MicrotubuleCSK_72hr: Apredica 72-hour HepG2 Assay for Microtubule CSK Stabilty (AID 2282919); settings: HepG2 microtubule cytoskeleton, high-content imaging, actives raise or lower the signal
Method in brief: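 Read-out is tubulin fluorescence intensity from high-content imaging of HepG2 cells, with nuclei identified by Hoechst 33342. Treatment lasts 72 h at 0.39–200 uM, and curves are fitted bidirectionally against the DMSO negative control.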

[16] = APR_HepG2_P-H2AX_24hr: Apredica 24-hour HepG2 Assay for H2AX Phosphorylation (AID 2282920); settings: high-content imaging, actives raise or lower the signal
Method in brief: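 High-content imaging of phospho-histone H2A.x immunofluorescence, nuclei counterstained with Hoechst 33342, in fixed HepG2 cells. Compounds ran 0.39–200 uM in duplicate for 24 h, final DMSO 0.5%. Signal change fitted both directions against DMSO.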

[17] = APR_HepG2_StressKinase_72hr: Apredica 72-hour HepG2 Assay for Stress Kinase (AID 2282921); settings: HepG2 stress kinase (phospho-c-Jun) imaging, actives raise or lower the signal
Method in brief: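 Cells were exposed for 72 h to ten concentrations (0.39–200 uM, duplicate) at 0.5% v/v DMSO final, then fixed with 3.7% formaldehyde, permeabilized and immunostained for phospho-c-Jun (Cy3 secondary) with Hoechst nuclear counterstain.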

[18] = APR_HepG2_StressKinase_24hr: Apredica 24-hour HepG2 Assay for Stress Kinase (AID 2282922); settings: HepG2 stress kinase (phospho-c-Jun) imaging, actives raise or lower the signal
Method in brief: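 HepG2, 24 hr dosing, 0.39–200 uM in duplicate, 0.5% DMSO; formaldehyde fix (3.7%), 0.5% Triton X-100; anti-phospho-c-Jun + Cy3 secondary, Hoechst counterstain; ArrayScan imaging; bidirectional curve fit vs DMSO baseline.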

[19] = APR_HepG2_p53Act_72hr: Apredica 72-hour HepG2 Assay for p53 Activation (AID 2282923); settings: high-content imaging, actives raise or lower the signal;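 also: average cellular p53 protein immunofluorescence intensity in HepG2 cells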
Method in brief: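 Cells were dosed for 72 hr with compounds at 0.39–200 uM in duplicate (final DMSO 0.5% v/v), then fixed in 3.7% formaldehyde, permeabilized with Triton X-100 and immunostained for p53 (Cy5) with Hoechst 33342 nuclear counterstain.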

[20] = APR_HepG2_MitoMass_72hr: Apredica 72-hour HepG2 Assay for Mitochondrial Mass (AID 2282924); settings: high-content imaging, actives raise or lower the signal;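 also: MitoTracker Red CMXRos stain intensity per cell imaged as mitochondrial mass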
Method in brief: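 HepG2, 72 hr cmpd, 10 conc 0.39–200 uM in dup, DMSO 0.5% v/v. MitoTracker Red CMXRos 250 nM 30 min pre-fix; formaldehyde 3.7% fix 30 min RT. HCS imaging, gain/loss fit vs DMSO.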

Measured: AC50

CCC(=O)OC(C)(C)C1CC=C(C)CC1 (stereo not given)
inactive: [1]

C=C(C)CCCC(C)CCO (stereo not given)
inactive: [1]

CC(C)(O)CCc1ccccc1
inactive: [1]

CC(=O)CC(=O)N(C)C
inactive: [1]

CCCCCc1cccc(=O)o1
inactive: [1]

CCCO[Si](OCCC)(OCCC)OCCC
inactive: [1]

C[C@]12CC[C@@H]3c4ccc(O)cc4CC[C@H]3[C@@H]1CC[C@@H]2O
active: [4] 18.7 µM | [5] 32.4 µM | [6] 22.6 µM | [9] 25.1 µM | [11] 28.6 µM | [12] 30.7 µM | [14] 32.8 µM | [16] 24.5 µM | [19] 25.6 µM
not listed: [1]
inactive: all other assays above
